# Test results from PubChem BioAssay AID588335 (The Scripps Research Institute Molecular Screening Center, 2011).
# The campaign covered roughly 360,000 compounds. About 4,500 (1.2%) were called active. No stated cut-off is given here; in the data, active means inhibition above about 30%; inactive means the rest. Only a selection was taken, and actives are over-represented in it overall.
# Assay: GDH-TPI coupling enzyme inhibitors, primary screen, artefact control for M. tuberculosis FBA inhibitor project, biochemical, absorbance, full deck (AID 588335);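 further: 0% = DMSO wells and 100% = wells lacking the enzyme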
# Details: GDH-TPI coupled enzyme counterscreen, NADH absorbance; at 4.8 µM; stronger effect = higher value
row,Structure (SMILES),inhibition
1,CCOc1ccccc1-c1cc(C(=O)N/N=C(\C)c2cccnc2)c2ccccc2n1,19.2% (inactive)
2,CC(NCC(=O)Nc1ccccc1C(=O)NC1CC1)c1ccccc1Cl (stereo not drawn),-5.56% (inactive)
3,CCOc1ccccc1NC(=O)C1CCCN(S(=O)(=O)c2ccccc2)C1 (stereo not drawn),11.6% (inactive)
4,O=c1[nH]c(/C=C\c2cccc(C(F)(F)F)c2)nc(O)c1[N+](=O)[O-],16.2% (inactive)
5,O=C(NCc1cccs1)c1ccc2c(c1)ncn2C1CCCC1,-1.75% (inactive)
6,NC(=O)Cn1cc(C(=O)c2ccccc2F)c2ccccc21,1.25% (inactive)
7,COc1ccc2[nH]c(=O)c(CNc3ccc(C)c(C)c3)cc2c1,7.26% (inactive)
8,Cc1noc(NS(=O)(=O)c2ccc(N/C=C/C(=O)c3ccccc3)cc2)c1C,32.3% (active)
9,COc1ccc(C2=Nn3c(nnc3-c3ccccc3OC)SC2)cc1OC1CCCC1,31.1% (active)
10,COc1cc(C(=S)NC2CCCCC2)ccc1O,2.87% (inactive)
11,CCCc1ccc(OCc2ccc(C(=O)N/N=C/c3cccc([N+](=O)[O-])c3)o2)c(OC)c1,3.73% (inactive)
12,CCc1c(C)n([O-])c2c([n+]1=O)CCCCC2,6.72% (inactive)
13,CC(Oc1ccc2c(-c3ccccc3)cc(=O)oc2c1)C(=O)NC(Cc1c[nH]c2ccccc12)C(=O)O (stereo not drawn),15.9% (inactive)
14,Cc1cc(=O)oc2c3c(cc(OCC(=O)NCc4ccccn4)c12)OC(C)(C)CC3,18.6% (inactive)
15,O=C(CC(=O)c1cccnc1)c1ccccc1,31.5% (active)
16,CN(C)Cc1ccc(F)cc1Sc1cc(Cl)ccc1Cl,6.23% (inactive)
17,Nc1ncnc(Nc2cccc(Cl)c2Cl)n1,6.09% (inactive)
18,CCOC(=O)c1c(C2CC2)csc1NC(=O)CSCc1c(C)noc1C,1.16% (inactive)
19,CC/C(=N\NC(=O)c1ccccc1O)c1c(O)n(Cc2ccccc2)c(=O)[nH]c1=O,57% (active)
20,Cc1ccc(Cl)cc1NC(=S)N(CCN(C)C)Cc1cccs1,-1.86% (inactive)
21,COc1ccccc1/C=C/C1=NC(=C\N(C)C)/C(=O)O1,32.5% (active)
22,Cc1ccc(NC(=O)C2CCN(S(=O)(=O)c3ccc4c(c3)NC(=O)CO4)CC2)cc1C,-3.15% (inactive)

row,Structure (SMILES),inhibition
1,CCCCN(C(=O)C(CCSC)N1C(=O)c2ccccc2C1=O)c1c(N)n(CCC)c(=O)[nH]c1=O (stereo not drawn),6.94% (inactive)
2,CN(C)c1ccc(NC(=O)CN2C3CCCC2CC(NC(=O)c2ccccc2)C3)cc1 (stereo not drawn),-4.43% (inactive)
3,Cc1[nH]n(C)c(=O)c1N=Nc1ccc(S(C)(=O)=O)cc1,33.3% (active)
4,O=C(Nc1ccc2c(c1)nc1n2CCCCC1)c1cc(S(=O)(=O)N2CCOCC2)ccc1Cl,-14.1% (inactive)
5,O=C(N/N=C/c1c(O)n(C2CC2)c(=S)[nH]c1=O)c1ccccc1,25.8% (inactive)
6,Cc1nc2ccccc2c(C)c1C(=O)c1ccc(F)cc1,-2.59% (inactive)
7,CS(=O)(=O)N1CCCC(C(=O)N2CCOCC2)C1 (stereo not drawn),5.31% (inactive)
8,O=C1C2CCCN2C(=O)N1CCCCN1CCN(c2cccc(C(F)(F)F)c2)CC1 (stereo not drawn),15.7% (inactive)
9,CC(C)NC(=O)NCCCCCCS(C)=O (stereo not drawn),16.7% (inactive)
10,COc1ccc(/C=C/C(=O)NC(=S)N2CCCC(C(N)=O)C2)cc1 (stereo not drawn),48.8% (active)
11,COc1ccc2nc(C)cc(Nc3cccc(C(=O)O)c3)c2c1,32.2% (active)
12,COc1ccc(CNC(=O)C[C@H]2C[C@H](C(=O)N3CCOCC3)[C@@]3(CCC4CCCC4)c4[nH]c5ccc(Cl)cc5c4CCN3C2=O)cc1OC,-3.13% (inactive)
13,Cc1ccc(C(=O)Nc2c(C#N)c(C)c(C)n2Cc2ccccc2)cc1,-3.02% (inactive)
14,O=C(NCc1ccco1)/C(=C\c1cccc([N+](=O)[O-])c1)NC(=O)c1ccco1,16.8% (inactive)
15,Cn1cnnc1Sc1ccc(S(C)(=O)=O)cc1[N+](=O)[O-],13% (inactive)
16,CC(C)(C)c1nnc2sc(SCC(O)=C(C#N)c3nc4ccccc4[nH]3)nn2c1=O,9.05% (inactive)
17,C/C(=N\Nc1cccc(C(=O)O)c1)c1ccc2c(c1)Nc1ccccc1S2,7.28% (inactive)
18,CC(OC(=O)CNS(=O)(=O)/C=C/c1ccccc1)C(=O)Nc1ccc(S(=O)(=O)N2CCCC2)cc1 (stereo not drawn),-3.69% (inactive)
19,O=C(NCc1ccccc1)C(c1ccccc1)N(C(=O)c1csnn1)c1ccc(F)cc1 (stereo not drawn),-1.56% (inactive)
20,Cc1c(S(=O)(=O)N2CC(C)CC(C)C2)c(=O)n(C)c(=O)n1C (stereo not drawn),-4.2% (inactive)
21,CCn1c(=O)c2cc(C(=O)Nc3cccc(C(C)=O)c3)sc2c2ccccc21,-0.68% (inactive)
